Compound activity (PubChem)
Rows were chosen to be rich in hits. Some 0.92% of all compounds tested hit in one or more screens of this group.
FEN1 inhibitor: qHTS Assay for the Inhibitors of Human Flap endonuclease 1 (FEN1) | Recombinant FEN1 flap cleavage, fluorescence, 15 min | P39748 | actives 0.35% (n = 390,000) | Potency, µM (doses to about 114 µM), for the others: at the top dose activity change, negative = inhibition, hits mostly inhibitors | AID 588795, 2011; further: nearly all actives have a fitted effect of over 65% in size
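In this screen, 50 nM flap DNA substrate was added to 10 nM FEN1 pretreated with compound for 15 min at room temperature; cleavage was followed with reads at 0 and 15 min, and Hill fitting gave concentration–response parameters.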
RECQ1 inh: qHTS Assay for Inhibitors of RecQ-Like Dna Helicase 1 (RECQ1); Potency, µM (highest dose often 57.3 µM), without a hit: at the highest dose activity, negative = inhibition, most hits filed as inhibitors; ATP-dependent DNA helicase Q1 (Homo sapiens), P46063; actives 0.54% (n = 240,000); RECQ1 DNA unwinding, red fluorescence kinetic read;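 further: plate controls were vehicle for no effect and no enzyme for full effect; nearly all actives have a fitted effect of over 30% in size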
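50 nM RECQ1T1 preincubated 15 min with compound in Tris pH 8.0 buffer with MgCl2, DTT, Tween-20 and 2.5 ug/ml poly(dI-dC); started with 200 nM TAMRA/BHQ-2 forked duplex and 2 mM ATP. Unwinding read as fluorescence (525/598 nm), two reads 2 h apart.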
TDP1 block: qHTS Assay for Inhibitors of Tyrosyl-DNA Phosphodiesterase (TDP1); recombinant TDP1, AlphaScreen DNA substrate cleavage; AID 485290, 2010; actives 0.28% (n = 350,000); Potency, µM (highest dose often 130 µM), for the others: top-dose activity change, negative = inhibition, usual class: inhibitors; further: nearly all actives have a fitted effect of over 40% in size
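Tdp1 1 nM final; 15 min RT w/ cpd; substrate 15 nM, 5 min; beads 10 ug/ml, 10 min; AlphaScreen read. Neg ctrl: no enzyme.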
BLM helicase inh: qHTS Assay for Inhibitors of Bloom's syndrome helicase (BLM) | AID 2528, 2010 | recombinant BLM DNA unwinding, fluorescence dequenching | actives 0.2% (n = 350,000) | RecQ-like DNA helicase BLM (Homo sapiens), P54132 | Potency, µM (series often up to 56.1 µM), for inactives: at the top dose activity change, negative = inhibition, actives largely listed as inhibitors;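 further: plate controls were vehicle for no effect and no enzyme for full effect; nearly all actives have a fitted effect of over 35% in size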
APEX1 inh: qHTS Assay for Inhibitors of the Human Apurinic/apyrimidinic Endonuclease 1 (APE1). recombinant APE1, TAMRA/BHQ-2 abasic DNA cleavage fluorescence. Potency, µM (titrated, usually from 65.8 µM), for inactives: at the highest dose activity change, negative = inhibition, most hits filed as inhibitors. actives 0.35% (n = 350,000);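 further: plate controls were vehicle for no effect and reference inhibitor for full effect; nearly all actives have a fitted effect of over 55% in size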
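Kinetic fluorescence read (525 ex/598 em nm, three reads 60 s apart) of AP-site incision; signal = third minus first read. Enzyme 0.75 nM, dual-labelled THF duplex 50 nM, compound preincubation 15 min RT.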
* = called active by the depositor; [ ] = dose if it differs, or a comment. The call rests on the fitted dose curve; in most records, active means well fitted curve in the direction sought with a large enough effect; inconclusive means small, poorly fitted or top-dose-only effect, or another doubt; inactive means no such curve, though single readings can be large; an effect the other way counts as inactive or inconclusive. Unless noted, on the % scale 0 is the no-effect control and ±100 the full control effect; potency means the concentration at half of the fitted maximal effect.

Screening CCOc1cc2c(C#N)c(N3CCCCC3)nc(N)c2c(N)n1 returned FEN1 inhibitor -19.7%, RECQ1 inh -0.5%, TDP1 block 3.9%, BLM helicase inh 28.2µM* and APEX1 inh -5.6%.
`O=C(O)c1ccc(N/N=C/c2ccc(-c3cc(Cl)ccc3Cl)o2)cc1` gave FEN1 inhibitor 79.4µM*, RECQ1 inh -20.5%, TDP1 block 70.8µM*, BLM helicase inh -14.6% and APEX1 inh inconclusive.
COc1cccc(C2c3c(ncn(-c4ccccc4-c4ccccc4)c3=N)Oc3ccc4ccccc4c32)c1 (configuration not stated) was read as TDP1 block 1.4%.
For CNc1ccc(O)cc1 the results were RECQ1 inh 31.6µM*, TDP1 block 14.9% and APEX1 inh -7.5%.
Cc1nc2ccc(N)cc2c(=O)n1Cc1ccc(Cl)cc1 was read as FEN1 inhibitor 1.6%, RECQ1 inh -4.4%, TDP1 block 1.0%, BLM helicase inh -1.2% and APEX1 inh 4.2%.
`Oc1cccc(O)c1O` gave RECQ1 inh 6.31µM*, TDP1 block inconclusive, BLM helicase inh -10.0% and APEX1 inh 1.26µM*.
Screening N#Cc1c(-c2ccccc2)cc(-c2ccco2)c(C#N)c1N returned RECQ1 inh -16.4%, TDP1 block 5.4%, BLM helicase inh inconclusive and APEX1 inh -3.2%.
COc1ccccc1NC(=O)COC(=O)CCC1CCCC1 was read as FEN1 inhibitor -5.4% and APEX1 inh 45.6%.
Screening Oc1c(Br)cc(C=Nc2ccc3nc(-c4ccccc4)[nH]c3c2)c(O)c1Br returned FEN1 inhibitor 39.8µM*, RECQ1 inh -10.0%, TDP1 block 2.7%, BLM helicase inh -15.0% and APEX1 inh 10.8%.
For N#CC(Cc1ccc(O)c(O)c1)C(=O)N1CCc2ccccc21 (configuration not stated) the results were RECQ1 inh -3.8%, TDP1 block 17.9%[56.1 µM] and APEX1 inh 6.9%.
Cc1c(P(=S)(c2ccccc2)c2ccccc2)c2ccccc2n1C/C=C/c1ccccc1 was read as TDP1 block -0.1%.
For Cc1cc2nnc(SCC(=O)Nc3ccc(F)c(Cl)c3)n2c2ccccc12 the results were FEN1 inhibitor 0.7% and BLM helicase inh -3.1%.
For Cn1cccc1-c1cc(C(=O)N/N=C/c2cc(Br)ccc2O)[nH]n1 the results were FEN1 inhibitor 8.2%, TDP1 block 79.4µM*, BLM helicase inh -15.1% and APEX1 inh 3.1%[12.4 µM].
Screening O=C(O)CN(CC(=O)O)CC1=CC2C(=CC1=O)Oc1cc(O)c(CN(CC(=O)O)CC(=O)O)cc1C21OC(=O)c2ccccc21 (configuration not stated) returned APEX1 inh 12.6µM*.
For Cc1ccnc2ccc([N+](=O)[O-])cc12 the results were FEN1 inhibitor -11.6%.
Screening CN(C)CCCCCCNc1cc(N2CCN(C)CC2)ncn1 returned FEN1 inhibitor -2.9%.
`COC(=O)c1ccc2c(c1)C(C)(C)C(/C=C/c1ccccc1O)=[N+]2C` gave FEN1 inhibitor 50.1µM*, RECQ1 inh -15.3%, TDP1 block 11.8%, BLM helicase inh 5.7% and APEX1 inh inconclusive.
Nc1c(N=Nc2ccc([N+](=O)[O-])cc2)c(S(=O)(=O)O)cc2cc(S(=O)(=O)O)c(/C=C/c3ccccc3)c(O)c12 was read as FEN1 inhibitor 11.2µM*.
Screening O=C(O)C(S)[C@@H](S)C(=O)O (some centres not stated) returned RECQ1 inh inactive, BLM helicase inh 3.6% and APEX1 inh 14.1µM*.
`CN(C)c1ccc(C=c2c3ccccc3n3c2cc(-c2ccccc2)[n+]3C)cc1` gave FEN1 inhibitor 8.91µM*.
`CO[C@@H]1COC(=O)C/C=C\[C@H](C)COC(=O)[C@H](C)NC(=O)C/C=C\[C@H]1C` gave RECQ1 inh inactive[11.5 µM], TDP1 block 3.7%[21 µM], BLM helicase inh 2.6%[12.4 µM] and APEX1 inh 27.6%[12.4 µM].
For COc1cc2nc(N3CCOCC3)nc(NC3CC3)c2cc1OC the results were FEN1 inhibitor -15.7%.
`COc1cc(N(C)C)ccc1C=c1c2ccccc2n2c1cc(-c1ccccc1)[n+]2C` gave FEN1 inhibitor 7.94µM*.
`CC1(C)Cc2c(C#N)c(N3CCN(C(=O)c4ccccc4)CC3)nc(-c3ccco3)c2CS1` gave FEN1 inhibitor -15.4%, RECQ1 inh -1.5%, TDP1 block 2.4%, BLM helicase inh 28.2µM* and APEX1 inh 3.1%.
Cc1ccc(S(=O)(=O)N2CC=C(c3c(C)n(C)c4ccccc34)CC2)cc1 was read as FEN1 inhibitor -17.6%, RECQ1 inh -15.7%, TDP1 block 5.8%, BLM helicase inh -8.7% and APEX1 inh 0.3%.
For Brc1ccc(C2=Nc3cccc4cccc(c34)N2)o1 the results were FEN1 inhibitor inconclusive, RECQ1 inh inactive, TDP1 block 2.6%, BLM helicase inh -6.7% and APEX1 inh 2.0%.
For CCOC(=O)C1=C(O)/C(=C\c2ccc(CNC(=O)C(=O)Nc3ccccc3)o2)N=C1C the results were FEN1 inhibitor -17.5%, RECQ1 inh -0.9%, TDP1 block -4.9%, BLM helicase inh 35.5µM* and APEX1 inh 2.3%.
Cc1csc(CNc2ncnc3cc(-c4ccc5c(c4)OCO5)ccc23)n1 was read as TDP1 block -0.2%.
Screening COC(=O)[C@H](C)NC(=O)C/C=C\[C@@H](C)CO returned RECQ1 inh -5.2%[11.5 µM], TDP1 block 7.9%[21 µM], BLM helicase inh -0.1%[12.4 µM] and APEX1 inh 26.7%[12.4 µM].
O=c1c2ccccc2sn1-c1ccccc1 was read as FEN1 inhibitor inconclusive, RECQ1 inh -4.6%, TDP1 block 11.9%, BLM helicase inh -0.6% and APEX1 inh -4.8%.
For CC(=O)N1Cc2cc([N+](=O)[O-])ccc2Oc2ccccc21 the results were FEN1 inhibitor 8.4%, RECQ1 inh inactive, TDP1 block 0.0%, BLM helicase inh 1.8% and APEX1 inh -5.6%.
